Laboratory results reported in PubChem BioAssay (NCATS).
Records with an inconclusive call do not appear. Calls of active or inactive are those of the source. Unless noted, the call rests on the fitted dose curve; in most records, active means well fitted curve in the direction sought with a large enough effect; inconclusive means small, poorly fitted or top-dose-only effect, or another doubt; inactive means no such curve, though single readings can be large; an effect the other way counts as inactive or inconclusive.

Assays:
[1] = biological target: Lysosomal acid glucosylceramidase (Homo sapiens) (UniProt P04062); experiment: Glucocerebrosidase-p2 (AID 348; in the data active means potency below about 10 µM; further: potency means the concentration at half of the fitted maximal effect); details: purified GBA, blue fluorogenic substrate, 40 min
Lysosomal acid glucosylceramidase (Homo sapiens), sequence (P04062 whole entry, looked up): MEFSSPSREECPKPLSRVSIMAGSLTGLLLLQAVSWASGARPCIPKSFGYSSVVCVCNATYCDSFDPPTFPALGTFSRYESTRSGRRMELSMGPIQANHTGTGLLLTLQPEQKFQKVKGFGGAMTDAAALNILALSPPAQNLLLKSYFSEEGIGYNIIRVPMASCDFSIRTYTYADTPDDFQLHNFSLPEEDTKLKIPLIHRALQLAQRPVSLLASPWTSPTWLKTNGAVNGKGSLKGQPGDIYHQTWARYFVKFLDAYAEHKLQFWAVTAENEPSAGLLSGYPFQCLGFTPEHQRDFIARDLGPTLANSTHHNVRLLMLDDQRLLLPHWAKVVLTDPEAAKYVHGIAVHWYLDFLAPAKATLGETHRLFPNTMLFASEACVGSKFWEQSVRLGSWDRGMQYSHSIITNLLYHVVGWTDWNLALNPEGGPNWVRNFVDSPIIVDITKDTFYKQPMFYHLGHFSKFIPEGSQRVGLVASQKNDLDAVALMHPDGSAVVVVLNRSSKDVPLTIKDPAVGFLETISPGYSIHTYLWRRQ
Method in brief: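 Normal human glucocerebrosidase (0.2 nM) with blue fluorogenic substrate (80 uM final) in citrate/phosphate pH 5.9 with 10mM sodium taurocholate, 0.01% tween-20; 40 min RT, NaOH/glycine stop; fluorescence Ex 365/Em 440; AC50 from a titration from 0.6 nM upwards.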

[2] = AP1 Signaling Pathway (AID 357; active means well fitted curve in either direction with a large enough effect, not every such curve was filed as active;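 further: ME-180 reporter cells stimulated with EGF at its EC50 level; on the % scale 0 is the no-effect control and ±100 the full control effect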); details: ME-180 AP-1-bla reporter, EGF-induced, beta-lactamase ratio, 5 h; at 7.69 µM (top of the series) unless noted
Method in brief: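 A ratiometric CCF4 readout (405 nm excitation; 460 and 530 nm emission) quantified AP-1-driven beta-lactamase in ME-180 cells after 5 h with compound and EC50 EGF; AC50 values were derived for activators and inhibitors.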

[3] = biological target: Cytochrome P450 1A2 (Homo sapiens) (UniProt P05177); experiment: p450-cyp1a2 (AID 410; calls by dose curve; further: potency means the concentration at half of the fitted maximal effect); details: recombinant CYP1A2, luciferin-ME demethylation, luminescence; series mostly up to 57 µM
Cytochrome P450 1A2 (Homo sapiens), sequence (P05177 whole entry, looked up): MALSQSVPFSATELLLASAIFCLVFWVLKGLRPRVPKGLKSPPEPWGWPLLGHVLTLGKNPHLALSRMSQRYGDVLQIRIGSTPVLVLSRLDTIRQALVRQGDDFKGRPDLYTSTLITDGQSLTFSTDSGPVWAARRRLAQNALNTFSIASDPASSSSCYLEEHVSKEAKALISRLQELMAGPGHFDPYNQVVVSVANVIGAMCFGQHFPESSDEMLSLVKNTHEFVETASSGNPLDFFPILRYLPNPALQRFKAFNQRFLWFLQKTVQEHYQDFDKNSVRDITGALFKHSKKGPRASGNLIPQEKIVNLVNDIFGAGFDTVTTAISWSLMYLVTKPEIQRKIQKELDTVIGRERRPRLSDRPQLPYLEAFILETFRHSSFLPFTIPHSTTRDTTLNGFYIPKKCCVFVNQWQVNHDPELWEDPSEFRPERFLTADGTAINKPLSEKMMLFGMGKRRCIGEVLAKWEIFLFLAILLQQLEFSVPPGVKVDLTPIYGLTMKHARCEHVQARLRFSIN
Method in brief: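 Luminescent demethylation readout: Luciferin-ME (100uM, equal to Km) turned over by 20nM CYP1A2 for 60 min at room temperature after NADPH regeneration addition, following 10 min compound preincubation. Normalization used 57 uM furafylline as full inhibition.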

[4] = NFAT Signaling Pathway (AID 444; active means well fitted curve in either direction with a large enough effect, not every such curve was filed as active;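 further: carbachol stimulus at about its EC50 of 1 µM final; on the % scale 0 is the no-effect control and ±100 the full control effect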); details: Jurkat NFAT-bla M1, carbachol, beta-lactamase ratio, 5 h; at 7.69 µM (top of the series) unless noted
Method in brief: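 Read-out: CCF4 FRET ratio (460 nm/530 nm) after 1 h RT dye loading, used for %activity and AC50 from titration series. Cells: Jurkat NFAT-β-lactamase/M1 line, treated with compound plus 1 uM carbachol for 5 h, 37 °C.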

[5] = Stat Signaling Pathway (AID 446; active means well fitted curve in either direction with a large enough effect, not every such curve was filed as active;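 further: ME-180 cervical cancer cells given 40 pM IL-6 alongside compound; SIE-controlled beta-lactamase reporter measured as 460/530 nm FRET emission ratio; on the % scale 0 is the no-effect control and ±100 the full control effect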); details: ME-180 (cervical carcinoma) SIE beta-lactamase reporter, IL-6 stimulated, 5 h; at 7.69 µM (top of the series) unless noted
Method in brief: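 Compound effects on IL-6-induced STAT reporter activity were measured in ME-180 cells. After overnight culture, cells were co-treated with 40 pM IL-6 for 5 hrs before beta-lactamase substrate loading at room temperature.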

[6] = biological target: Glucocorticoid receptor (Homo sapiens) (UniProt P04150); experiment: GR-GFP Redistribution (AID 450;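 active means compounds whose dose series gives a full or clear partial fitted curve of increased nuclear translocation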; further: potency means the concentration at half of the fitted maximal effect); details: U2OS GR-GFP nuclear translocation, laser cytometry, 2 h
Glucocorticoid receptor (Homo sapiens), sequence (P04150 whole entry, looked up, the tested form may be a part): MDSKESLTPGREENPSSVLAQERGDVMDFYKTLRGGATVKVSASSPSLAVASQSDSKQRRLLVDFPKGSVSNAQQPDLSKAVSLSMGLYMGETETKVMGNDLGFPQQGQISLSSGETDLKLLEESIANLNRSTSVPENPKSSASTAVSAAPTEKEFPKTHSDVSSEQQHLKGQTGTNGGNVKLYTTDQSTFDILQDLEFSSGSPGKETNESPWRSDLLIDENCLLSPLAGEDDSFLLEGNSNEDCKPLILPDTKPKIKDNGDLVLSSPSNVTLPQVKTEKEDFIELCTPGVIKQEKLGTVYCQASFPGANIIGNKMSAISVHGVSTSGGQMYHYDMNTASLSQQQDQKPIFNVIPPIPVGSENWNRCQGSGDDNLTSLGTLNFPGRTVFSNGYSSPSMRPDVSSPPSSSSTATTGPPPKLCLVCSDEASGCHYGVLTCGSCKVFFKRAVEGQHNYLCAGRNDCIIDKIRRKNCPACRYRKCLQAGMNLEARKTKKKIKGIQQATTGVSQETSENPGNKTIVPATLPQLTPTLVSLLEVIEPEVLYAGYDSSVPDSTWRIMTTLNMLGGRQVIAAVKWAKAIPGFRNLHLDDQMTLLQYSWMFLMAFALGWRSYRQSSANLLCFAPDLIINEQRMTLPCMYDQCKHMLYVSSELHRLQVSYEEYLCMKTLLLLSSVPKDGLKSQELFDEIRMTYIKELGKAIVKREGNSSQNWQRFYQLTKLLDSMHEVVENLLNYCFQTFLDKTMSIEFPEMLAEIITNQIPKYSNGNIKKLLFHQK

[7] = biological target: Glucocorticoid receptor (Homo sapiens) (UniProt P04150); experiment: GR-EFC Redistribution (AID 451; calls by dose curve; further: potency means the concentration at half of the fitted maximal effect); details: CHO-K1 GR-EFC translocation, beta-gal luminescence, 2 h
Method in brief: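 Translocation of GR-ED fusion to nuclear EA restores b-gal, read by luminescence after 1 h room-temperature detection. Engineered CHO-K1 biosensor cells, 1,000/well, exposed 2 h at 37 C to titrations up to 46 uM final.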

[8] = biological target: Mitogen-activated protein kinase 10 (Mus musculus) (UniProt Q61831); experiment: JNK3 AlphaScreen Assay (AID 530; active means well fitted curve in either direction with a large enough effect, not every such curve was filed as active;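 further: kinase came from lysate of stimulated human HepG2 cells; signal reports phosphorylation of biotinylated GST-cJun 1-79 at Ser73 with 10 µM ATP; on the % scale 0 is the no-effect control and ±100 the full control effect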); details: JNK3 lysate, c-Jun phosphorylation; series mostly up to 57.1 µM
Method in brief: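 qHTS titrations with 15 min compound pre-incubation before adding ATP (10 uM final). Read-out: AlphaScreen of Ser73-phosphorylated biotin-GST-cJun using HepG2 lysate JNK3 activated by IL-1β and TNFα.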

[9] = biological target: 3',5'-cyclic-AMP phosphodiesterase 4B (Homo sapiens) (UniProt Q07343); experiment: qHTS Assay for Inhibitors of PDE-IV (AID 607; active means well fitted activation curve with a large enough effect in the main read-out, with a control signal flat, not every such curve was filed as active; further: % of control where 0% means no effect); details: HEK293 ACTOne CNG channel cells, membrane potential fluorescence; series mostly up to 22.9 µM
3',5'-cyclic-AMP phosphodiesterase 4B (Homo sapiens), sequence (Q07343 whole entry, looked up): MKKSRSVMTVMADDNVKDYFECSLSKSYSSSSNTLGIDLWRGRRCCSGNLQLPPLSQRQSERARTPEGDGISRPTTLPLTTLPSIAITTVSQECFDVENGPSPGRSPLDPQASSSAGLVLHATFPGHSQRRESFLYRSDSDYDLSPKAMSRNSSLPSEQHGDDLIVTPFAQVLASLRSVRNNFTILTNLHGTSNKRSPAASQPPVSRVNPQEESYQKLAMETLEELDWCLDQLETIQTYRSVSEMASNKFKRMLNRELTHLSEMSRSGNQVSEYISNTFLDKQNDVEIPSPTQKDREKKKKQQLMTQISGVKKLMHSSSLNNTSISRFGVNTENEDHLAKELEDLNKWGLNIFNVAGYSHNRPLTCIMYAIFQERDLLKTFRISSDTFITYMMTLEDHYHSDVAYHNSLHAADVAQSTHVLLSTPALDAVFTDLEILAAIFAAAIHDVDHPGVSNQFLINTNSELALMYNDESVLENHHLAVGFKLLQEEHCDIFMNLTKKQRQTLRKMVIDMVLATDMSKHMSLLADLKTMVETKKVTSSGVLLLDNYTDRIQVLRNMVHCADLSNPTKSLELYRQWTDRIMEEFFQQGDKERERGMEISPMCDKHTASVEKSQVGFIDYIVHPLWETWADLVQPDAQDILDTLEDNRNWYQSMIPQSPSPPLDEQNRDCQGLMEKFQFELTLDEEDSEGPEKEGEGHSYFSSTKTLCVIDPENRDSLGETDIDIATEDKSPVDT
Method in brief: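 ACTOne HEK293 cells carry a modified cAMP-gated CNG channel and express endogenous PDE4; plated 1000 cells/well, compounds up to 22.9 uM final. Membrane-potential dye fluorescence (ex 535/em 590) was read; parental cells received 10 uM forskolin + 100 uM RO 20-1724.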

[10] = biological target: Cytochrome P450 2C9 (Homo sapiens) (UniProt P11712); experiment: qHTS Assay for Inhibitors and Substrates of Cytochrome P450 2C9 (AID 883); details: recombinant CYP2C9, luciferin-H luminescence, 60 min; series mostly up to 57.1 µM; further: on the % scale 0 is the no-effect control and ±100 the full control effect; nearly all actives have a fitted effect of over 60% in size
Method in brief: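 Turnover of Luciferin-H (100uM, KM) by 10nM human CYP2C9 was measured over 60 min at 37C with NADPH regeneration; inhibitors and some substrates reduce luminescence. Data normalized to sulphaphenazole 57uM.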

[11] = qHTS Assay for Lipid Storage Modulators (AID 1519; calls by dose curve); details: Drosophila S3 cells, BODIPY lipid droplet/cell ratio, laser cytometry, cells loaded with oleic acid; for activity change, negative = inhibition: at 57.5 µM (top of the series)
Method in brief: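 Cells seeded at 5,000 per well were treated with compounds over a concentration series and loaded with oleic acid (400 uM, as added). Lipid droplet fluorescence (488 nm excitation, 500-530 nm channel) was read by laser-scanning cytometry and normalized to 20 uM Triacsin C.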

[12] = biological target: Dual specificity protein kinase CLK4 (Homo sapiens) (UniProt Q9HAZ1); experiment: qHTS Assay for Inhibitors of CDC-like Kinase 4 (Kinase-Glo Assay) (AID 1770); details: recombinant Clk4, Kinase-Glo ATP depletion luminescence; series mostly up to 66.7 µM; further: on the % scale 0 is the no-effect control and ±100 the full control effect; nearly all actives have a fitted effect of over 65% in size
Dual specificity protein kinase CLK4 (Homo sapiens), sequence (Q9HAZ1 whole entry, looked up): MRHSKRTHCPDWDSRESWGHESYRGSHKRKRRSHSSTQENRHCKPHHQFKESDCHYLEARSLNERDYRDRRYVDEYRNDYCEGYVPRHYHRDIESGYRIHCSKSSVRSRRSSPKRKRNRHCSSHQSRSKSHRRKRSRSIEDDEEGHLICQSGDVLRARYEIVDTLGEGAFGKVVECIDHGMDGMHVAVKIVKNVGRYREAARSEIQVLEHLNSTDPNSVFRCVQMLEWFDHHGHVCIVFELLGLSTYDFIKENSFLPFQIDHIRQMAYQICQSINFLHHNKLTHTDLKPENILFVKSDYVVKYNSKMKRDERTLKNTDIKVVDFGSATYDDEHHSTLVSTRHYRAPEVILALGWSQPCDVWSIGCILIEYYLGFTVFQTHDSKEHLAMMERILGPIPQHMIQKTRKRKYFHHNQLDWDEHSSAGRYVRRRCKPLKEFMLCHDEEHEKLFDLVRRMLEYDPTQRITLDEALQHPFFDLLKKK
Method in brief: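 Clk4 25 nM, RS peptide 100 uM, ATP 1 uM, pH 7.5 Tris, 10 mM MgCl2, 2.5 mM DTT; 4.5 h RT; ATP depletion read by Kinase-Glo luminescence.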

[13] = biological target: Dual specificity protein kinase CLK4 (Homo sapiens) (UniProt Q9HAZ1); experiment: qHTS Assay for Inhibitors of CDC-like Kinase 4 (ADP-Glo Assay) (AID 1771); details: recombinant CLK4, ADP-Glo luminescence; series mostly up to 80 µM; further: on the % scale 0 is the no-effect control and ±100 the full control effect; nearly all actives have a fitted effect of over 70% in size
Method in brief: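 ADP production was read by ADP-Glo luminescence after residual ATP depletion, following 1 h room-temperature reaction of 25 nM Clk4, 1 uM ATP and 100 uM RS peptide with MgCl2, EGTA, DTT and Triton X-100.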

[14] = biological target: Dual specificity protein kinase CLK4 (Homo sapiens) (UniProt Q9HAZ1); experiment: qHTS Assay for Inhibitors of CDC-like Kinase 4 (ADP-FP Assay) (AID 1795); details: Transcreener ADP fluorescence polarization; series mostly up to 50 µM;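 further: recombinant human CLK4 phosphorylating RS repeat peptide at 1 µM ATP; on the % scale 0 is the no-effect control and ±100 the full control effect; nearly all actives have a fitted effect of over 60% in size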
Method in brief: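 Kinase activity was followed as ADP output, converted from fluorescence polarization with a calibration curve. Reactions ran one hour at low ATP (1 uM) with RS peptide substrate.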

[15] = Counterscreen qHTS for small molecule stabilizers of the endoplasmic reticulum resident proteome: GLuc-NoTag assay (AID 1508627); details: Gaussia luciferase NoTag secretion counterscreen, luminescence, thapsigargin 100 nM for final 4 h; series mostly up to 76.4 µM;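 further: 0% = thapsigargin alone and -100% = DMSO vehicle control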
Method in brief: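 Counterscreen line: SH-SY5Y-GLuc-NoTag cells, treated with compound 19 hr before a 4 hr, 100 nM thapsigargin calcium depletion. Secreted Gaussia luciferase in the medium was measured by luminescence after coelenterazine was added (0.07x final), with cells unlysed.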

[16] = Confirmatory qHTS for small molecule stabilizers of the endoplasmic reticulum resident proteome: Secreted ER Calcium Modulated Protein (SERCaMP) assay (AID 1508628); details: SERCaMP secreted luciferase ER calcium/proteostasis reporter; series mostly up to 76.3 µM; further: potency means the concentration at half of the fitted maximal effect; nearly all actives have a fitted effect of over 40% in size
Method in brief: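 Reporter secretion upon ER calcium depletion (100 nM thapsigargin, 4 h, 37C) is measured as medium luminescence with coelenterazine, after 16 h compound pretreatment of SH-SY5Y-GLuc-SERCaMP cells; primary at three concentrations up to 38.3 uM, follow-up at 11 (up to 76.6 uM).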

[17] = biological target: Cytochrome P450 3A4 (Homo sapiens) (UniProt P08684); experiment: qHTS Assay for Inhibitors and Substrates of Cytochrome P450 3A4 (AID 884); details: recombinant CYP3A4, Luciferin-PPXE luminescence; series mostly up to 57.1 µM; further: on the % scale 0 is the no-effect control and ±100 the full control effect; nearly all actives have a fitted effect of over 50% in size
Cytochrome P450 3A4 (Homo sapiens), sequence (P08684 whole entry, looked up): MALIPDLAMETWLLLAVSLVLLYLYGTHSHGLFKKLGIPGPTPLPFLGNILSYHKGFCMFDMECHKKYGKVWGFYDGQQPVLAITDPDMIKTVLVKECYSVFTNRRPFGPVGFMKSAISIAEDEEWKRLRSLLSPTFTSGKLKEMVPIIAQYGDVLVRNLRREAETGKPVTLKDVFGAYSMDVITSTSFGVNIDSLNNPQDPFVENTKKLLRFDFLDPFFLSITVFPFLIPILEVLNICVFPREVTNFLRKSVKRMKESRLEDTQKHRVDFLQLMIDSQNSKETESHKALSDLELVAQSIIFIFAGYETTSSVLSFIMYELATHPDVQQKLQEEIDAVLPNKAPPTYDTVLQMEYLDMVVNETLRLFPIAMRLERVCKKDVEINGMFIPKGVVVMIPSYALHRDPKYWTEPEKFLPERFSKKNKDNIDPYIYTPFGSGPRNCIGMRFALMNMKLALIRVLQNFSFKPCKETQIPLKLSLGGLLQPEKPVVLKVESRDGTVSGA
Method in brief: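 Luminescent readout of luciferin produced by CYP3A4 (20 nM) dealkylation of Luciferin-PPXE, 25 uM (its KM). NADPH-driven reaction ran 60 min at RT after 10 min compound preincubation; data scaled to 57 uM ketoconazole as 100% inhibition.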

[18] = biological target: Ubiquitin carboxyl-terminal hydrolase 1 (Homo sapiens) (UniProt O94782); experiment: Inhibitors of USP1/UAF1: Pilot qHTS (AID 504865); details: purified USP1/UAF1, Ub-rhodamine cleavage fluorescence; series mostly up to 54.9 µM;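 further: rhodamine fluorescence freed from ubiquitin-rhodamine substrate followed over time; top concentration of the series differs between compounds; on the % scale 0 is the no-effect control and ±100 the full control effect; nearly all actives have a fitted effect of over 35% in size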
Ubiquitin carboxyl-terminal hydrolase 1 (Homo sapiens), sequence (O94782 whole entry, looked up): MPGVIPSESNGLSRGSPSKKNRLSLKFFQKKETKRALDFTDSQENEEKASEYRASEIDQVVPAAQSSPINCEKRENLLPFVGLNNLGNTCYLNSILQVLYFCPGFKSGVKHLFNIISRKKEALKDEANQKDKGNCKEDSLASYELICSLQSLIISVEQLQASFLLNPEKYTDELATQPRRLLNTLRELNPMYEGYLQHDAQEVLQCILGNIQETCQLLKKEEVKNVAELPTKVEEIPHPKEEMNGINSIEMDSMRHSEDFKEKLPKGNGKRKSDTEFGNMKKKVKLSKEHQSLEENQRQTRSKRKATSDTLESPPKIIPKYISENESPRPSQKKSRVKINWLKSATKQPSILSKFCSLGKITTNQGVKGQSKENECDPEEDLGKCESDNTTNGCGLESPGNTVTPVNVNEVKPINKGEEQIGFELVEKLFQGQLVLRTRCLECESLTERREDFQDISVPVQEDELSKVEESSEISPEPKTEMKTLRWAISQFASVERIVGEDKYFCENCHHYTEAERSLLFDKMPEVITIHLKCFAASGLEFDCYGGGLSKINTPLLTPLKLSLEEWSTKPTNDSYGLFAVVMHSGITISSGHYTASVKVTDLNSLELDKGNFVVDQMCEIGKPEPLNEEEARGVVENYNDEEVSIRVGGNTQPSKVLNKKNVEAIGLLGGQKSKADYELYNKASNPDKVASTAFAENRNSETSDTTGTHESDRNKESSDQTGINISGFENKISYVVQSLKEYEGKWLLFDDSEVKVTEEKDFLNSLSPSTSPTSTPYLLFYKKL
Method in brief: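 Enzyme-free wells gave the negative control, while test wells held 1nM USP1/UAF1 preincubated with compound for 15 min at room temperature. Ub-Rho at 150nM final started the reaction, and fluorescence at 480/540 nm was recorded kinetically.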

[19] = Cell Viability qHTS for small molecule stabilizers of the endoplasmic reticulum resident proteome (AID 1508629); details: cell viability counter-screen, 100 nM thapsigargin for final 4 h
[20] = biological target: Cytochrome P450 3A4 (Homo sapiens) (UniProt P08684); experiment: qHTS Assay for Activators of Cytochrome P450 3A4 (AID 885); details: recombinant CYP3A4, Luciferin-PPXE luminescence, 60 min; series mostly up to 57.1 µM; further: nearly all actives have a fitted effect of over 65% in size
Method in brief: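 CYP3A4 activity: Luciferin-PPXE O-dealkylation, 25uM substrate, 200mM KPO4, RT throughout. Read-out is luciferase luminescence; higher values reflect activation.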

[21] = biological target: Cytochrome P450 2C19 (Homo sapiens) (UniProt P33261); experiment: qHTS Assay for Inhibitors and Substrates of Cytochrome P450 2C19 (AID 899); details: recombinant CYP2C19, luciferin-H EGE luminescence; series mostly up to 57.1 µM; further: on the % scale 0 is the no-effect control and ±100 the full control effect; nearly all actives have a fitted effect of over 60% in size
Cytochrome P450 2C19 (Homo sapiens), sequence (P33261 whole entry, looked up): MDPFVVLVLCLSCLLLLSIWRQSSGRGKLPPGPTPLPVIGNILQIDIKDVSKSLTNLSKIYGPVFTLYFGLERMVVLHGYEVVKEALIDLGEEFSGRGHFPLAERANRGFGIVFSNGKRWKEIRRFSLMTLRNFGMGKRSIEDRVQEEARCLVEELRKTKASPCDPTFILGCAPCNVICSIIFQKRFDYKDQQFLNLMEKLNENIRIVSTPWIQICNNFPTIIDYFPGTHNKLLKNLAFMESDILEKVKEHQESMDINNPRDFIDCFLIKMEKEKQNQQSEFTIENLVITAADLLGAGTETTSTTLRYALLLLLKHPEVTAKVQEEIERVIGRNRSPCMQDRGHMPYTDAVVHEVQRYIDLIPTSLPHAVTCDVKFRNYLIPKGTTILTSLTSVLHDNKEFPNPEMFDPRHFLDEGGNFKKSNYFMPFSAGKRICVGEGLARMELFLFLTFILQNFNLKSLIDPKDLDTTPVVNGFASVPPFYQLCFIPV
Method in brief: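 Reactions contain 5nM enzyme, 10uM Luciferin-H EGE (KM) and 50mM KPO4; compound preincubates 10 min at 37C, NADPH regeneration starts turnover for 60 min. Luminescence after detection reagent gives activity.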

[22] = measured here: cell count channel max response
[23] = measured here: lipid channel max response

FC(F)(F)c1ccccc1-c1nccc(N2CCNCC2)n1
active: Potency [3] 10 µM | Potency [16] 15.8 µM
inactive: Potency [1] > 11.4 µM | activity change, negative = inhibition [2] -4.79% | activity change, negative = inhibition [4] -3.28% | activity, negative = inhibition [5] 9.61% | Potency [6] > 46 µM | Potency [7] > 46 µM | outcome [8] | Potency [9] | activity change, negative = inhibition [10] 37.4% [at 2.29 µM] | activity change, negative = inhibition [11] 4.7% | Potency [12] | Potency [13] | Potency [14] | Potency [15]
10.7%: max response [11, 22]
12.2%: max response [11, 23]

COc1ccc(-n2c(=O)c(-c3ccccc3)nc3cnc(N4CCN(C)CC4)nc32)cc1
20%: max response [11, 23]
active: Potency [3] 20 µM | Potency [16] 25.1 µM
22%: max response [11, 22]
inactive: Potency [1] > 11.4 µM | activity change, negative = inhibition [2] 14.5% | activity change, negative = inhibition [4] 5.17% | activity, negative = inhibition [5] 12.2% | Potency [6] > 9.22 µM | Potency [7] > 46 µM | outcome [8] | Potency [9] | Potency [17] | activity change, negative = inhibition [11] 0.696% | Potency [12] | Potency [13] | Potency [14] | Potency [18] | Potency [15] | max response [19] 12.9%

Cc1nc2cnc(N3CCNCC3)nc2n(Cc2ccc(F)cc2)c1=O
19.5%: max response [11, 23]
inactive: Potency [1] > 11.4 µM | activity change, negative = inhibition [2] 7.46% | activity change, negative = inhibition [4] -14.9% | activity, negative = inhibition [5] 7.66% | Potency [6] > 9.22 µM | Potency [7] > 46 µM | outcome [8] | Potency [20] | Potency [21] | activity change, negative = inhibition [11] 2.97% | Potency [15] | max response [19] 11.4%
14.9%: max response [11, 22]
active: Potency [3] 12.6 µM | Potency [16] 20 µM
